Screens as filed in PubChem BioAssay.
Only some compounds are listed: those with a hit (about 3% of all), similar ones and a draw of the others.
Tau fibril FP: tau fibrillization inhibition (FP); Potency, µM (top dose mostly 57.7 µM), usual class: inhibitors; K18 P301L tau heparin fibrillization, Alexa594 FP, 6 h; P10636; 280,000 compounds, 0.39% hits; note: nearly all actives have a fitted effect of over 55% in size
Target sequence (P10636 561-689 P618L limits assumed): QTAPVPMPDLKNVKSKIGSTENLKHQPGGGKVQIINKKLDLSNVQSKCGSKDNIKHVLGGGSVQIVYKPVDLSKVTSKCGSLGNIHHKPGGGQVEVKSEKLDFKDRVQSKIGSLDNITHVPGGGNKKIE
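Steps: dispense K18 P301L tau (15 uM plus 0.24 uM Alexa 594 tracer, final) in pH 7 sodium acetate; add compound; add heparin (20 uM final); incubate 6 hr, 37 C; add ThT (30 uM final); after 1 hr ambient, read FP.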
TRb SRC2 PPI: disrupts binding of human TR beta to SRC2. P10828. TRbeta-SRC2 peptide binding, fluorescence polarization; receptor liganded with 1 µM T3. Potency, µM (top dose mostly 106 µM), most hits filed as inhibitors. 280,000 compounds, 0.065% hits. AID 1469; note: nearly all actives have a fitted effect of over 50% in size
Target sequence (P10828 whole entry, looked up): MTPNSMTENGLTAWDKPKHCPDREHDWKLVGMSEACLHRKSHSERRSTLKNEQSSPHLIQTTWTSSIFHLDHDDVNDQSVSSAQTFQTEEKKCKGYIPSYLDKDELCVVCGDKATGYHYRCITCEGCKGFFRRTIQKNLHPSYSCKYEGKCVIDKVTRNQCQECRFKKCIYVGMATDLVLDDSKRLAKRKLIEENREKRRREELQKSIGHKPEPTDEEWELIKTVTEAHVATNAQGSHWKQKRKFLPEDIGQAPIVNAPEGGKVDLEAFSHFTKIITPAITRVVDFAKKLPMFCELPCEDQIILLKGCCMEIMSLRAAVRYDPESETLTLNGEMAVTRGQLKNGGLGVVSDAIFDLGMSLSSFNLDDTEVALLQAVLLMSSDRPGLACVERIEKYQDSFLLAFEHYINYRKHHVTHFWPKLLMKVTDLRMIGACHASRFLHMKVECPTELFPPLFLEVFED
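Each compound concentration gave % activity, normalized to unbound and bound Texas Red SRC2 controls, from polarization read after 5 hr ambient incubation with T3-loaded human TRb LBD.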
Tau fluor cs: counter-screen for tau fibril formation inhibitors. tau K18 P301L Alexa594 fluorescence, heparin fibrillization. Potency, µM (top dose mostly 57.7 µM). 280,000 compounds, 0.93% hits; note: nearly all actives have a fitted effect of over 55% in size
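Human K18 P301L tau (15 uM unlabeled plus 0.24 uM Alexa 594-labeled, final) in 100 mM sodium acetate pH 7 was mixed with compound and 20 uM heparin and incubated 6 hr at 37 C.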
TexasRed fluor: counter-screen for TRb-SRC2 inhibitors: fluorescence interference; TRb/SRC2 Texas Red total fluorescence interference; Potency, µM (top dose mostly 106 µM); 280,000 compounds, 0.29% hits; AID 1479; active = well fitted curve in either direction with a large enough effect; inconclusive = small, poorly fitted or top-dose-only effect
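Human TRb ligand-binding domain at 0.6 uM with 20 nM Texas Red SRC2 peptide in Tris buffer containing 1 uM T3 and 5% DMSO, incubated with compound 5 h at ambient temperature. Total fluorescence (555/632 nm) calculated as parallel + 2 × perpendicular.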
Tau ThT inhib: blocks human tau fibril formation measured by thioflavin T. 270,000 compounds, 2.1% hits. Potency, µM (doses to about 57.4 µM), actives largely listed as inhibitors. P10636. recombinant tau K18 P301L (four-repeat tau fragment), heparin-induced fibrillization, ThT fluorescence; note: nearly all actives have a fitted effect of over 55% in size
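Heparin-induced fibrillization of the P301L-mutant K18 repeat-domain fragment of human tau was followed by ThT binding in quantitative high-throughput format.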
A number is an active result; n = inactive; u = inconclusive; x = not tested or not shown; [ ] = another dose, or the depositor's remark. Unless noted, calls come from the whole dose curve; as a rule, active = well fitted curve in the direction sought with a large enough effect; inconclusive = small, poorly fitted or top-dose-only effect, or another doubt; inactive = no such curve, though single readings can be large; an effect the other way counts as inactive or inconclusive.

SMILES | Tau fibril FP | TRb SRC2 PPI | Tau fluor cs | TexasRed fluor | Tau ThT inhib
COc1cc(C2N(c3ccccc3)CCN2c2ccccc2)ccc1OC(C)=O | n | n | n | n | n
Cc1ccc(C(=O)/C=C/Nc2cccc([N+](=O)[O-])c2)o1 | n | n | u | n | 14.1µM
CCCCCCCC/C=C\CCCCCCCCO | x | n | x | n | x
COc1ccc(-c2nsc(NC(=O)c3cccc(OC)c3)n2)cc1 | u | n | u | n | n
Cc1ccc(C(=O)O)cc1N=Cc1cc(Br)cc(Br)c1O | n | n | n | n | 14µM
CSc1cccc(Nc2cc(C(=O)NCCc3ccc(Cl)cc3)c3ccccc3n2)c1 | u | n | 3.55µM[quencher] | n | n
O=C(Nc1ccc(Cl)cc1)Nc1nnc(CSCc2ccccc2)s1 | u | n | n | n | n
CC1=NN(c2nc(-c3ccccc3)cs2)C(=O)C1N=Nc1ccccc1 (configuration not stated) | n | n | u | n | 2.24µM
COc1ccc(OC)c(NC(=S)N(CCc2c(C)[nH]c3ccc(C)cc23)Cc2cccs2)c1 | n | n | 8.91µM[quencher] | n | n
COc1cc(/C=C2/CCC/C(=C\c3cc(O)c(OC)c(Cl)c3)C2=O)cc(Cl)c1O | u | n | u | n | 11.2µM
COC(=O)C(C)Sc1ncnc2c1c(-c1ccccc1)cn2-c1ccc(F)cc1 (configuration not stated) | n | n | n | n | n
COC(=O)C1=C(C(=O)OC)SC2(S1)C(C(=O)OC)=C(C(=O)OC)SC1=C2c2cc(C)ccc2NC1(C)C | u | n | u | n | 13µM
O=C(N/N=C/c1ccc(O)c2ncccc12)c1cccc(Br)c1 | n | n | u | n | 6.31µM
COc1cccc(O)c1O | 25µM | n | 11µM[quencher] | n | 14µM
Cc1ccc(O)c(-c2cc3ccccc3[nH]2)c1 | n | n | 16µM[quencher] | n | 13µM
C=CCNC(=O)N1CCc2nc(CCCC)c3c(c2C1)CO[C@@H](C)C3 | n[11.6 µM] | n[11.2 µM] | n[11.6 µM] | n[11.2 µM] | n[11.5 µM]
c1coc(CNc2nc(N3CCCCC3)nc3ccccc23)c1 | n | u | n | n | n
O=C(COC(=O)c1cnccn1)c1ccc([N+](=O)[O-])cc1 | u | n | n | n | 16µM
CCCc1ccc(/C=C2\C(=O)c3ccccc3C(O)=C2C(=O)OCC)cc1 | u | n | u | n | 32µM
COc1cc(OC)c(OC)cc1/C=N/NC(=O)c1cc(-c2cccn2C)n[nH]1 | n | n | u | n | 13µM
CC(C)C[C@H](N)CSSC[C@@H](N)CC(C)C | u | n | n | n | 5µM
CC(=O)/C(=N\Nc1ccc(Cl)cc1)Sc1nnc(-c2ccccc2)n1-c1ccccc1 | n | n | n | n | n
O=C(O)c1ccc(N/N=C/c2ccc3nccnc3c2)cc1 | n | n | n | n | 3.5µM
COc1cccc(CNC(=O)c2cc3c(=O)oc4ccc(C)cc4c3s2)c1 | n | n | n | n | n
Nc1ccc(-c2nc3ccc(N)cc3s2)cc1 | n | n | u | n | 11µM
SMILES | Tau fibril FP | TRb SRC2 PPI | Tau fluor cs | TexasRed fluor | Tau ThT inhib
CCN1C(C)=C(C(=O)OC)C(c2ccccc2)N2C(=O)[C@](O)(C(=O)OC)C(c3ccccc3)C(C(=O)c3ccccc3)=C12 (some centres not stated) | n[11.6 µM] | n[11.2 µM] | n[11.6 µM] | u | u
CC(C)(C)C1=CC(=Nc2ccccc2N)C=C(C(C)(C)C)C1=O | n | n | n | n | n
O=C(NN1C(=O)/C(=C/c2ccc(O)c([N+](=O)[O-])c2)SC1=S)c1ccccc1Cl | n | n | u | n | 4µM
Nc1ccc2nc(-c3ccccc3)[nH]c2c1 | n | n | n | n | u
Cc1sc(-c2ccncc2)nc1OC(=O)c1ccc(Cl)cc1 | n | n | n | n | u
CC[C@H](C)[C@H](NC(=O)[C@H](CCC(=O)O)NC(=O)[C@H](CO)NC(=O)[C@@H](NC(=O)[C@H](C)N)C(C)C)C(=O)N[C@@H](CCC(N)=O)C(=O)N[C@@H](CC(C)C)C(=O)N[C@@H](CCSC)C(=O)N[C@@H](Cc1cnc[nH]1)C(=O)N[C@@H](CC(N)=O)C(=O)N[C@@H](CC(C)C)C(=O)NCC(=O)N[C@@H](CCCCN)C(=O)N[C@@H](Cc1cnc[nH]1)C(=O)N[C@@H](CC(C)C)C(=O)N[C@@H](C)C(=O)N[C@@H](CO)C(=O)N[C@H](C(=O)N[C@@H](CCC(=O)O)C(=O)N[C@@H](CCCNC(=N)N)C(=O)N[C@@H](CCSC)C(=O)N[C@@H](CCC(N)=O)C(=O)N[C@@H](Cc1c[nH]c2ccccc12)C(=O)N[C@@H](CC(C)C)C(=O)N[C@@H](CCCNC(=N)N)C(=O)N[C@@H](CCCCN)C(=O)N[C@@H](CCCCN)C(=O)N[C@@H](CC(C)C)C(=O)N[C@@H](CCC(N)=O)C(=O)N[C@@H](CC(=O)O)C(=O)N[C@H](C(=O)N[C@@H](Cc1cnc[nH]1)C(=O)N[C@@H](CC(N)=O)C(=O)N[C@@H](Cc1ccccc1)C(=O)O)C(C)C)C(C)C | x | n | x | u | x
C=CCC(C)(O)c1ccsc1 (configuration not stated) | n | n | n | n | n
Cc1ccc(NC(=O)C(=O)NCCCN2CCOCC2)cc1C | n | n | n | n | n
CCSc1ncc(/C=N/Nc2ccc(F)cc2)n1C | n | n | u | n | 8.9µM
CC(C)=CCCC1(C)C=Cc2c(c(C)cc3c2[nH]c2ccccc23)O1 (configuration not stated) | n | n | 8.9µM[quencher] | n | u
O=C1/C(=C\c2ccccn2)SC(=S)N1Nc1ncc(C(F)(F)F)cc1Cl | u | n | n | n | 28.2µM
COCC1=Cc2cc3c(cc2C(C(C(=O)OC)C(=O)OC)N1C(=O)OC)OCO3 (configuration not stated) | u | n | n | n | u
CC(=O)c1ccc(NC(=S)Nc2ccn(Cc3ccc(Br)cc3)n2)cc1 | u | n | 10µM[quencher] | n | n
COC(=O)CC1Oc2ccc(Cl)cc2-n2cc(-c3ccc(C)cc3)nc21 (configuration not stated) | n | n | n | 22µM[quencher] | n
O=C1NC(=S)S/C1=C\c1cc2ccccc2nc1N1CCCCC1 | n | n | u | n | 14µM
COc1ccc(C2=CC3=C(Br)C(=O)C(C)(OC(=O)c4ccc(Cl)nc4)C(=O)C3=CO2)cc1 (configuration not stated) | u | n | u | n | 28.2µM
COc1cc2ncnc(Nc3ccc(F)c(Cl)c3)c2cc1OCCCN1CCOCC1 | 40µM | n | u | n | u
CCCCCc1ccc(-c2ccc(Br)cc2)nc1 | n | n | n | n | n
CC1CC(=O)C2=C(C1)Nc1ccccc1N=C2 (configuration not stated) | n | n | n | n | n
COC(=O)c1[nH]c2cc(C)ccc2c1NC(=O)CN1CCCc2ccccc21 | u | n | u | n | u
O=C1NN(c2ccc(Cl)cc2)C(=O)/C1=C\c1ccc(-c2cccc(C(=O)O)c2)o1 | u | n | 10µM[quencher] | n | 7.9µM
O=C1Nc2ccc(Br)cc2C1(O)Cc1ccccn1 (configuration not stated) | n | n | n | n | n
O=C1C(Cl)=C(NS(=O)(=O)c2ccc([N+](=O)[O-])cc2)C(=O)c2ccccc21 | 8.9µM | n | 2.5µM[quencher] | n | 2µM
Cc1ccc(N=Nc2c(O)ccc3ccccc23)c([N+](=O)[O-])c1 | x | n | x | n | x
CN(C)c1ccc(-c2nc(N3CCNCC3)c3ccccc3n2)cc1 | n | n | u | n | 14µM
COc1cc(/C=C2\C(=O)N(c3ccc(S(N)(=O)=O)cc3)N=C2C)ccc1OC(=O)c1ccco1 | n | n | u | n | u
COc1ccc(Nc2nc(-c3cccs3)nc3ccccc23)c(OC)c1 | n | n | 10µM[quencher] | n | u
Nc1ccccc1N=c1ssnc1Cl | u | n | n | n | 22µM
COc1ccc(Nc2oc(COc3ccc(OC)cc3)nc2C#N)cc1 | n | n | 28µM[quencher] | n | u
